Reference: PubChem BioAssay (NCATS)
Results filed as inconclusive are left out. Active and inactive are the calls of the source. Calls come from the whole dose curve; as a rule, active = well fitted curve in the direction sought with a large enough effect; inconclusive = small, poorly fitted or top-dose-only effect, or another doubt; inactive = no such curve, though single readings can be large; an effect the other way counts as inactive or inconclusive.

Legend:
[1] = Panc-1005 Cancer Cell Toxicity qHTS against the NCATS CANVASS Library (AID 1347349); conditions: Panc-1005 viability, CellTiter-Glo luminescence, 72 h; series mostly up to 38.3 µM; note: nearly all actives have a fitted effect of over 60% in size
How it was run: (§1)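 In this cytotoxicity screen, 1000 cells per well rested 4 hours, then received compound (11 concentrations) for a 72-hour incubation; an ATP-dependent luminescent signal (CellTiter-Glo) was the endpoint.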

[2] = SW1088 Cancer Cell Toxicity qHTS against the NCATS CANVASS Library (AID 1347350); conditions: SW1088 viability, CellTiter-Glo luminescence, 72 h; series mostly up to 38.3 µM; note: nearly all actives have a fitted effect of over 75% in size
How it was run: as §1

[3] = U-118MG Cancer Cell Toxicity qHTS against the NCATS CANVASS Library (AID 1347351); conditions: U-118MG viability, CellTiter-Glo luminescence, 72 h; at 38.3 µM (top of the series)
How it was run: as §1

[4] = COV-362 Cancer Cell Toxicity qHTS against the NCATS CANVASS Library (AID 1347352); conditions: COV-362 viability, CellTiter-Glo luminescence, 72 h; series mostly up to 38.3 µM
How it was run: (§2)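 Cells were seeded at 1000 per well and allowed to settle 4 hours at 37 degrees C before pin transfer of compounds as an 11-point series. Viability was read by CellTiter-Glo luminescence after 72 hours' exposure.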

[5] = A2780 Cisplatin Sensitive Ovarian Cancer Cell Toxicity qHTS against the NCATS CANVASS Library (AID 1347353); conditions: A2780 ovarian cancer viability, ATPLite luminescence, 72 h; at 46.1 µM (top of the series); note: nearly all actives have a fitted effect of over 60% in size
How it was run: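 A2780 cisplatin-sensitive cells (750 per well) were seeded, left 4 h at 37 °C, then pin-dosed in an 11-point series. After 72 h at 37 °C/5% CO2, viability was measured as ATPLite luminescence.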

[6] = UWB1.289-WTBRCA1 Cancer Cell Toxicity qHTS against the NCATS CANVASS Library (AID 1347354); conditions: UWB1.289-WTBRCA1 viability, CellTiter-Glo luminescence, 72 h; at 38.3 µM (top of the series)
How it was run: as §2

[7] = HEK-293 Cancer Cell Toxicity qHTS against the NCATS CANVASS Library (AID 1347355); conditions: HEK-293 viability, CellTiter-Glo luminescence, 72 h; at 46.1 µM (top of the series); note: nearly all actives have a fitted effect of over 65% in size
How it was run: as §2

[8] = HPAF-II 24hr Apoptosis Induction qHTS against the NCATS CANVASS Library (AID 1347356); conditions: HPAF-II caspase-3/7 Caspase-Glo luminescence; series mostly up to 46.1 µM
How it was run: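 HPAF-II cells (500/well) in DMEM + 10% FBS were treated with an 11-point compound series for 24 hours at 37 degrees C. Caspase-3/7 activity was then read by Caspase-Glo DEVD luminescence after 15 min.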

[9] = HEK293 18hr Apoptosis Induction qHTS against the NCATS CANVASS Library (AID 1347357); conditions: HEK293 caspase-3/7 Caspase-Glo luminescence; series mostly up to 46.1 µM
How it was run: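 Natural products applied to HEK293 for 18 hr; Caspase-Glo 3/7 readout.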

[10] = HPAF-II 12hr Apoptosis Induction qHTS against the NCATS CANVASS Library (AID 1347358); conditions: HPAF-II caspase-3/7 Caspase-Glo luminescence; series mostly up to 46.1 µM
How it was run: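 HPAF-II cells (500/well, DMEM + 10% FBS) were exposed to compounds for 12 hours at 37 degrees C. Caspase-3/7 activity was then read by Caspase-Glo 3/7 luminescence after 15 min at room temperature.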

Measured: outcome

NCC(O)c1ccc(O)cc1 (stereo not given)
inactive: [1] | [2] | [3] | [4] | [5] | [6] | [7] | [8] | [9] | [10]
